CtBP-E1A blk: blocks the CtBP interaction with E1A. AlphaScreen GST-E1A/His-CtBP binding, 1536-well; hits give low values. activity change, % (concentration not given with the values). actives 0.49% (n = 340,000); in the data active means activity change below about -65%; inconclusive means mostly about -30% to -63%; further: on the % scale 0 is the no-effect control and ±100 the full control effect
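Homogeneous bead-based format: GST-tagged E1A captured on glutathione donor beads, His-tagged CtBP on nickel acceptor beads; compounds precede bead addition by 2 h at 37 °C.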
VP16 counter: Gal4-VP16 reporter inhibition counter-screen | Drosophila S2 Gal4-VP16 UAS-luciferase, luminescence, 20 h | Potency, µM (titrated, usually from 53.6 µM), for inactives: top-dose activity, negative = inhibition, hits mostly inhibitors | actives 3.5% (n = 310,000) | AID 2546;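 further: Gal4-VP16 expression switched on by copper sulfate through the metallothionein promoter; potency means the concentration at half of the fitted maximal effect; on the % scale 0 is the no-effect control and ±100 the full control effect; nearly all actives have a fitted effect of over 50% in size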
RORg inh: blocks mouse ROR gamma transcriptional activity | P51450 | Drosophila S2 Gal4-RORgamma UAS-luciferase reporter, 20 h | Potency, µM (series often up to 53.6 µM), inactives show at the highest dose activity change, negative = inhibition, usual class: inhibitors | actives 5.4% (n = 310,000); further: potency means the concentration at half of the fitted maximal effect; on the % scale 0 is the no-effect control and ±100 the full control effect; nearly all actives have a fitted effect of over 60% in size
Target sequence (P51450 whole entry, looked up, the tested form may be a part): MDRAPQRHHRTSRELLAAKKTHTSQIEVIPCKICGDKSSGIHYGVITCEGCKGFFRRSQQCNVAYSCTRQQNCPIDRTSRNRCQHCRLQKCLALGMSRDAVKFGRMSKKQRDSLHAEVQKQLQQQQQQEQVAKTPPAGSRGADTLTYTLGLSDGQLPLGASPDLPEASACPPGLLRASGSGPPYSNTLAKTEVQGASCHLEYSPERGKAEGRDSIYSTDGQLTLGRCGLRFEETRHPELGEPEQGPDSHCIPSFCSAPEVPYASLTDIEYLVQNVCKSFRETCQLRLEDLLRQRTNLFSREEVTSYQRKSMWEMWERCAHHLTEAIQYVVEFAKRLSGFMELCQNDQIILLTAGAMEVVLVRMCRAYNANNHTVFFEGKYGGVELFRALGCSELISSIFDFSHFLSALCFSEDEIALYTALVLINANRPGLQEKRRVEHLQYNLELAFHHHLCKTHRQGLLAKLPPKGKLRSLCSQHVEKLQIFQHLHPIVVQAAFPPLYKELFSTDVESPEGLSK
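Schneider cells (Drosophila), stable Gal4 DBD–ROR gamma + UAS-luc; 1 hr cmpd preincubation; Cu2+ induction 700 uM final; 20 hr ambient; luminescence.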
MBNL1-CUG inh: blocks human MBNL1 binding to CUG repeat RNA. TR-FRET MBNL1-His/biotin-(CUG)12 binding, 665/545 ratio. Potency, µM (series often up to 57.5 µM), inactives show at the top dose activity change, negative = inhibition, most hits filed as inhibitors. actives 0.036% (n = 280,000). AID 2675; active means well fitted inhibition curve with a large enough effect in the signal ratio, with a control signal flat, not every such curve was filed as active; inconclusive means small, poorly fitted or top-dose-only effect, or effect the other way, or a change in a side signal; inactive means no such curve, though single readings can be large or run the other way; the % refers to the signal ratio; further: potency means the concentration at half of the fitted maximal effect; on the % scale 0 is the no-effect control and ±100 the full control effect
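Ratiometric TR-FRET (665 over 545 nm, excitation 340 nm) tracks disruption of MBNL1-His/biotin-(CUG)12 complex after 60 min at room temperature, with compounds at 92 nM to 58 uM final.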
CBFb-RUNX1 inh: CBF-beta/RUNX1 interaction disruption; Q01196+Q13951; AlphaScreen CBFb-His/RUNX1-biotin binding, biochemical; Potency, µM (series often up to 59.8 µM), inactives show at the highest dose activity, negative = inhibition, actives largely listed as inhibitors; 230,000 tested, under 10 active; AID 1477; further: % of control where 0% means no effect
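Compounds were screened at multiple concentrations against a preformed CBF-beta(His)/RUNX1(biotin) complex (30 nM of each) for 15 min at room temperature, followed by 90 min with nickel and streptavidin beads and AlphaScreen reading.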
Six1-Eya2 blk: Six1/Eya2 interaction inhibition; actives 0.56% (n = 360,000); Q15475+O00167; AlphaScreen GST-Six1/His-Eya2 binding, biochemical; hits give low values; activity change, % (no concentration beside the values); in the data active means activity change below about -65%; inconclusive means mostly about -30% to -63%; further: on the % scale 0 is the no-effect control and ±100 the full control effect
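Compounds are tested against tagged Six1 and Eya2 proteins bridged by glutathione donor and nickel acceptor beads; after a one-hour incubation at 37 °C without light, AlphaScreen emission is recorded.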
The depositor's hits bear a star; ? = inconclusive; . = no result given; [ ] = dose if it differs, or a comment. Shown are actives, neighbours in structure and some others; about 5.5% of the full set was active somewhere. Unless noted, the call rests on the fitted dose curve; in most records, active means well fitted curve in the direction sought with a large enough effect; inconclusive means small, poorly fitted or top-dose-only effect, or another doubt; inactive means no such curve, though single readings can be large; an effect the other way counts as inactive or inconclusive.

SMILES	CtBP-E1A blk	VP16 counter	RORg inh	MBNL1-CUG inh	CBFb-RUNX1 inh	Six1-Eya2 blk
Cn1cccc1/C=C1\SC(=S)N(NC(=O)c2ccccc2Cl)C1=O	?	-2.6%	-7.6%	?	-2.8%	-71.8*
COc1ccc(/C=C/C(=O)c2ccc(O)cc2O)cc1OC	.	?	2µM*	.	-3.2%	.
Cc1ccc(NC(=O)CN(C)C(=O)c2cccnc2Nc2cccc(C(F)(F)F)c2)cc1	2.6	12.6µM*	?	-7.8%	.	2.3
C[C@H](NC(=O)c1nc[nH]c1C(=O)N(C)CCO)c1ccccc1	0.0	.	.	.	.	-17.3
CC(=O)Nc1ccc(S(=O)(=O)N(C)CC(=O)Nc2ccc(F)c(F)c2F)cc1	-4.3	.	.	.	.	-1.1
O=C(NC(Cc1ccccc1)c1nc2ccccc2[nH]1)c1ccc(Cl)c([N+](=O)[O-])c1 (configuration not stated)	1.4	?	?	-15.4%	-5.3%	-12.3
O=C(N/N=C/c1cc(Cl)cc([N+](=O)[O-])c1O)c1ccccc1NS(=O)(=O)c1cccs1	-0.8	10µM*	2.82µM*	-8.4%	?	-77.0*
CNS(=O)(=O)c1cn(CC(=O)NCc2cccc(OC)c2)cc1S(=O)(=O)NC	4.8	3.8%	12.9%	-2.3%	.	9.7
Cc1ccccc1S(=O)(=O)NC(=O)C1(C)CCN1C(=O)C/C=C/c1ccccc1 (configuration not stated)	5.8	.	.	.	.	0.8
S=C1NC[C@H](Cc2ccccc2)N1CC1CCN(CCCC2CCCC2)CC1	-10.4	.	.	.	.	-7.3
CCC1CCCCN1S(=O)(=O)c1ccc(NC(=O)c2ccncc2)cc1 (configuration not stated)	-2.2	?	40.2%	-0.1%	.	-4.0
Cc1ccsc1/C=N/n1c(C2CCCCC2)n[nH]c1=S	-1.0	3.16µM*	2.51µM*	-7.7%	8.1%	3.6
O=C(OCc1cn([C@@H]2C[C@H](c3ccccc3)N(C(=O)c3cccs3)C[C@H]2O)nn1)c1ccccc1	4.6	.	.	.	.	-1.7
Cc1ccc(CN2CCN(/N=C/c3cc(Br)ccc3O)CC2)cc1	4.6	-3.6%	?	-6.4%	1.9%	-4.4
Cc1nc2sccn2c(=O)c1S(=O)(=O)NC(C)c1ccccc1 (configuration not stated)	-18.7	2.1%	-1.9%	1.2%	.	7.2
O=C(Nc1nnc(C2=COCCO2)o1)c1ccc(S(=O)(=O)N2CCCC2)cc1	0.0	-6.8%	17.4%	0.0%	?	-17.1
CC1=Nc2ccc3ccccc3c2C1(C)C	1.4	-22.9%	7.94µM*	8.3%	15.4%	11.2
CC1=C(C)CS(=O)N(c2ccc(S(N)(=O)=O)cc2)C1 (configuration not stated)	8.0	4.47µM*	3.55µM*	7.8%	2.6%	2.4
Cc1ccc(/C=N/Nc2nc3ccccc3s2)o1	-28.2	10µM*	8.91µM*	.	-16.7%	?
CC(=O)C(Sc1nc(NC(C)(C)C)nc(N(C)C)n1)C(C)=O	0.5	14.1µM*	6.31µM*	-0.5%	1.8%	3.8
O=C1CN(C(=S)Nc2ccccc2Cl)CCN1	-12.6	9.7%	-15.5%	-12.0%	9.6%	-3.9
CCOc1cc(C2NN=C(c3ccc(C)cc3)S2)ccc1O (configuration not stated)	5.8	14.1µM*	1.12µM*	27.3%	4.3%	0.0
CC(=O)N(C(C)=O)c1ncn(C)c1S(=O)(=O)Nc1ccccc1	8.7	.	.	.	.	7.1
Cc1cc(-n2[nH]c(C)c(C)c2=O)nc(-c2ccccc2O)n1	?	?	11.2µM*	2.3%	-3.3%	?
CC1(C)CC[C@]2(C)CC[C@@]3(C)C(=CCC4[C@@]5(C)CCC(O)C(C)(C)C5CC[C@@]43C)C2C1 (some centres not stated)	.	-2.8%	10.8%	.	20.8%	.
SMILES	CtBP-E1A blk	VP16 counter	RORg inh	MBNL1-CUG inh	CBFb-RUNX1 inh	Six1-Eya2 blk
N/C(=N\OC(=O)CC1CCCCC1)c1ccc([N+](=O)[O-])cc1	-14.3	35.5µM*	0.9%	?	-3.7%	-8.9
CCc1nnc(NC(=O)CSc2nnc(-c3ccccc3O)n2-c2ccc(C)cc2C)s1	0.9	?	1.58µM*	-1.7%	-12.9%	-9.6
S=C(NCc1ccc(Cl)cc1)Nc1ccccc1Cl	-0.3	?	12.6µM*	.	7.8%	-3.2
C[C@H](NC(=O)[C@@H]1CCCN1C(=O)[C@@H]1CCCN1C(=O)c1cccs1)c1ccccc1	0.0	.	.	.	.	0.3
COc1cccc(/C=N/Nc2nn3cnnc3c3ccccc23)c1O	-91.3*	2.82µM*	1.41µM*	12.3%	-3.4%	-87.5*
Cc1nc(Nc2ccc(C(=O)O)cc2)nc(Nc2ccc(C(=O)O)cc2)c1[N+](=O)[O-]	.	-6.9%	?	?	20.5%	-75.1*
Cc1onc(-c2ccccc2)c1C(=O)NC(=S)Nc1sc2c(c1C#N)CCC(C)C2 (configuration not stated)	-8.2	?	2.82µM*	2.1%	-16.4%	-16.7
CC1=C(C(=O)N2CCCCCC2)CC(CC(=O)NCC2CCCCC2)C(=O)N1Cc1ccc(F)cc1 (configuration not stated)	0.0	.	.	.	.	19.1
Cc1nnc(NC(=O)C2CC(=O)N(c3ccccc3)C2)s1 (configuration not stated)	1.1	2.1%	-6.3%	2.7%	.	-5.5
Cc1cc(C)n2nc(SCc3nnc(-c4ccc(F)cc4)o3)nc2n1	.	-17.2%	8.4%	9.7%	5.7%	.
Cc1cc(Cl)cc(C)c1OCCCCn1ccnc1	1.2	-29.1%	11.2µM*	-2.5%	-2.8%	-3.3
CSc1cccc(NC(=O)C2CC(=O)N(c3ccc4c(c3)OCCO4)C2)c1 (configuration not stated)	-12.0	.	.	.	.	-3.9
CC(=O)Nc1ccc(S(=O)(=O)NCCC(=O)OCC(=O)c2cccc(Br)c2)cc1	0.0	.	.	.	.	-2.0
COC(=O)C1=C(C)N(Cc2ccccc2)C(=O)N[C@H]1c1cccc(C(F)(F)F)c1	-4.0	3.0%	12.7%	-0.7%	1.7%[13.1 µM]	-8.4
COC(=O)Cc1ccc(NC(=S)N2CCN(c3cc(Cl)ccc3C)CC2)cc1	14.0	?	12.6µM*	-13.5%	0.7%	-0.1
Cc1ccc(C(=S)NCS(=O)(=O)c2ccc(C)cc2)cc1	0.4	8.91µM*	2.82µM*	-16.3%	1.1%	-1.1
C/C=C/n1ccnc1CC(O)(c1ccccc1)c1ccc(C)cc1 (configuration not stated)	2.4	.	.	.	.	-6.6
O=C(Nc1csnn1)OCc1ccccc1	24.8	.	.	.	.	3.9
CCOc1cccc(C(=O)NC(=S)Nc2ccc(N3CCCC3)cc2)c1	-10.8	6.31µM*	2.24µM*	?	?	-16.9
CCOc1cc2[nH]c(=S)n(C3CCN(Cc4ccccc4)CC3)c(=O)c2cc1OCC	10.2	?	?	-8.1%	-12.9%	5.3

Bioassay records from PubChem BioAssay.
